Measured values as given in PubChem BioAssay (NCATS).
Inconclusive results are not listed. Entries that show only a call come without a potency. Calls of active or inactive are those of the source. Calls come from the whole dose curve; as a rule, active = well fitted inhibition curve with a large enough effect; inconclusive = small, poorly fitted or top-dose-only effect; inactive = flat fitted curve, though single readings scatter.

molecular target: Calcium and integrin-binding protein 1 (Homo sapiens) (UniProt Q99828); assay: Primary qHTS for Identification of Calcium Integrin Binding Protein 1 (CIB1) Competitor (AID 1508620); conditions: CIB1-GST / FITC-alphaIIb peptide fluorescence polarization; series mostly up to 114 µM; note: top concentration of the series differs between compounds
Sequence (Q99828 whole entry, looked up): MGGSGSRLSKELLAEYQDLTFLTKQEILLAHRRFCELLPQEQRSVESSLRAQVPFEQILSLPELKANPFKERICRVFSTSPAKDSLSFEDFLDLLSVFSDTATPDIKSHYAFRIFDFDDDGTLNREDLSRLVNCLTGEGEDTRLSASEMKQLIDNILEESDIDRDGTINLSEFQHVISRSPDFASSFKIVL
Procedure, shortened: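 Fluorescence polarization competition: GST-tagged CIB1 (1 uM final) preincubated with compound 15 min at room temperature, then FITC-labelled alphaIIb peptide (100 nM final) added. After 15 min at room temperature, polarization read at Ex 480/Em 540.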

Question: With O=C(Nc1ccc(Br)cc1)Nc1nnc(-c2ccncc2)s1 as the molecule, how does the Potency read?
Answer: inactive

Question: Which Potency does the source give for N#Cc1nc(NCC(F)F)c2ncn(-c3cc(F)cc(F)c3)c2n1 here?
Answer: inactive

Question: COc1ccc(OC)c(-c2nnc3n2N=C(c2c(OC)cccc2OC)CS3)c1 was tested. Which Potency did it give?
Answer: inactive

Question: N#Cc1cccc(CSc2nc3ncc(Br)cc3[nH]2)c1 was tested. Which Potency did it give?
Answer: inactive

Question: How did the Potency turn out when COC(=O)c1ccccc1NC(=O)c1ccc(F)cc1F was run?
Answer: inactive

Question: Which Potency does the source give for Fc1c(-c2ccc3ncnc(NCc4cccs4)c3c2)ccc2c1OCO2 here?
Answer: inactive

Question: For O=S1(=O)N=C(Oc2ccccc2F)c2ccccc21, which Potency is on record?
Answer: inactive

Question: How did the Potency turn out when N#Cc1nc(Nc2ccc3ccccc3c2)nc(NC2CCCC2)n1 was run?
Answer: inactive

Question: For Cc1cc(C)n2ncc(C(=O)N3CCCC3)c2n1, which Potency is on record?
Answer: inactive

Question: Cc1ccc(OCCn2c(CCNC(=O)C3CCCC3)nc3ccccc32)cc1 was tested. Which Potency did it give?
Answer: inactive

Question: How did the Potency turn out when COCc1nn2c(=O)cc(N3CCNCC3)nc2s1 was run?
Answer: inactive

Question: How did the Potency turn out when COc1ccc(C2N(Cc3ccccc3)C(=O)c3ccccc3N2C)cc1COc1ccc(NC(C)=O)cc1 (stereo not given) was run?
Answer: inactive

Question: Which Potency does the source give for O=C(Nc1cncc(Cc2ccccc2)c1)c1ccc(-c2cccc([N+](=O)[O-])c2)o1 here?
Answer: inactive

Question: Which Potency does the source give for Cc1cc(N[S+](=O)([O-])c2ccc(NC(=O)Cc3nc4ccc(Cl)cc4[nH]3)cc2)no1 here?
Answer: inactive

Question: For Cc1cc(-c2nnc3n2CCCCC3)c(C)n1-c1ccc(Cl)c(Cl)c1, which Potency is on record?
Answer: inactive

Question: How did the Potency turn out when O=C(Cn1nc(-c2ccncc2)ccc1=O)NCCc1ccccc1 was run?
Answer: inactive

Question: How did the Potency turn out when O=C(CNC(=O)C1CCCC1)OC(C(=O)Nc1cc(C(F)(F)F)ccc1Cl)c1ccccc1 (stereo not given) was run?
Answer: inactive

Question: O=c1c2ccc(C(F)(F)F)cc2nc2sc(Nc3ccc4c(c3)CCC4)nn12 was tested. Which Potency did it give?
Answer: inactive

Question: CNc1cccc(S(=O)(=O)N2CCCN(S(=O)(=O)c3ccc4c(c3)OCCO4)CC2)c1 was tested. Which Potency did it give?
Answer: inactive

Question: Which Potency does the source give for Cc1cc2c(s1)c(C=O)c(C(=O)NCc1ccccc1F)n2C here?
Answer: inactive

Question: How did the Potency turn out when NC(=O)C1CCN(c2nc(-c3ccccc3-c3ccccc3)cs2)CC1 was run?
Answer: inactive

Question: Which Potency does the source give for c1ccc(CNCc2nnc(-c3cc4ccccc4[nH]3)o2)cc1 here?
Answer: inactive

Question: How did the Potency turn out when N#Cc1c(-c2ccc(O)cc2)no[n+]1[O-] was run?
Answer: inactive

Question: CC(C)(Nc1nc(-c2ccccc2C(F)(F)F)nc2ccccc12)c1ccc(-c2cccc(C(F)(F)F)c2)cc1 was tested. Which Potency did it give?
Answer: inactive

Question: With Cn1cc2ccc(-c3ccc4ncnc(NCc5cccs5)c4c3)cc2n1 as the molecule, how does the Potency read?
Answer: inactive

Question: How did the Potency turn out when O=C1c2ccccc2C(=O)N1Cc1ccccn1 was run?
Answer: inactive

Question: With O=C(NCc1ccc(F)cc1)n1c(-c2ccccc2)c(P(=S)(c2ccccc2)c2ccccc2)c2ccccc21 as the molecule, how does the Potency read?
Answer: inactive

Question: O=C(c1ccc(-c2cnc3c(O)cccc3c2)cc1)N1CCNCC1 was tested. Which Potency did it give?
Answer: inactive

Question: CN(CCc1ccco1)c1ncnc2ccc(-c3ccc4c(c3)OCO4)cc12 was tested. Which Potency did it give?
Answer: inactive

Question: Nc1cccc(S(=O)(=O)N2CCN(S(=O)(=O)c3c(F)cccc3F)CC2)c1 was tested. Which Potency did it give?
Answer: inactive

Question: Which Potency does the source give for COc1cccc(C2C(C#N)=C(NC(=O)CCc3ccccc3)Oc3ccc4ccccc4c32)c1 (stereo not given) here?
Answer: inactive

Question: N#Cc1nc(Nc2cc(F)cc(F)c2)c2ncn(CCN3CCCC3)c2n1 was tested. Which Potency did it give?
Answer: inactive

Question: Cc1cc(NS(=O)(=O)c2cc3c(cc2F)NC(=O)CC3)ccc1Cl was tested. Which Potency did it give?
Answer: inactive

Question: How did the Potency turn out when O=C(COc1ccccc1Br)NCCc1nc2ccccc2[nH]1 was run?
Answer: inactive

Question: How did the Potency turn out when O=C(Nc1ncc(Cc2ccc(C(F)(F)F)cc2)s1)c1cccc(-c2ccccc2)c1 was run?
Answer: inactive

Question: Which Potency does the source give for Cc1cc(C)n2ncc(C(=O)Nc3ccc(C)c(C)c3)c2n1 here?
Answer: inactive

Question: Which Potency does the source give for Cc1ccc(CNc2ncnc3ccc(-c4ccoc4C)cc23)o1 here?
Answer: inactive

Question: With O=C(Nc1nnc(-c2ccncc2)s1)Nc1ccc(Cl)cc1Cl as the molecule, how does the Potency read?
Answer: inactive

Question: For c1cncc(CNc2ncnc3ccc(-c4ccc5c(c4)OCCO5)cc23)c1, which Potency is on record?
Answer: inactive

Question: With CCOc1ccccc1-c1nnc2n1N=C(c1c(OC)cccc1OC)CS2 as the molecule, how does the Potency read?
Answer: inactive
